# Screening results deposited in PubChem by National Center for Advancing Translational Sciences (NCATS).
# ELG1 genotoxic: inducers of genotoxicity in HEK293T ELG1-luciferase cells; HEK293T ELG1-luciferase reporter, luminescence, 16 h; Potency, µM (series often up to 46 µM), for inactives: top-dose activity change, positive = activation, hits mostly activators; 330,000 compounds, 1.3% hits; AID 504466; note: % of control where 0% means no effect; nearly all actives have a fitted effect of over 60% in size
#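 Screening used a luciferase reporter fused to human ELG1 in HEK293T cells. Luminescence was read on a CCD plate imager after 16 hr exposure and 30 min ONE-Glo incubation.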
# FLuc modulator: inhibits or activates purified firefly luciferase, miR-21 counter-screen; P08659; purified FLuc, Km substrates, luminescence inhibition; Potency, µM (top dose mostly 57.5 µM), for the others: at the highest dose activity change, negative = inhibition, most hits filed as inhibitors; 360,000 compounds, 6.9% hits;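 note: plate controls were vehicle for no effect and reference inhibitor for full effect; nearly all actives have a fitted effect of over 55% in size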
#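 Purified P. pyralis luciferase, 10 nM final, with Km-level 10 uM D-luciferin and 10 uM ATP in 50 mM Tris acetate pH 7.5, 10 mM Mg acetate, 0.01% Tween-20, 0.05% BSA; 6-point qHTS titration about 60 µM downward; luminescence read.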
# SMN2 splice up: increases expression of the SMN2 splice variant; HEK293 SMN2-luciferase splicing reporter, luminescence, 30-36 h; Potency, µM (top dose mostly 46.1 µM), inactives show at the highest dose activity change, positive = activation, actives largely listed as activators; AID 1458; 210,000 compounds, 2.8% hits; note: % of control where 0% means no effect; nearly all actives have a fitted effect of over 55% in size
#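 HEK293 cells carry an SMN2 […]–luciferase reporter in which exon 7 inclusion puts luciferase in frame. Cells were plated 10-12 h before compound addition, then incubated 30-36 h at 37C. ONE-Glo luminescence was read; sodium butyrate at 4.5 mM final served as control.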
# ELG1 DNA repair: blocks ELG1-dependent DNA repair in HEK293T cells | 330,000 compounds, 2.3% hits | HEK293T ELG1-luciferase reporter, luminescence, 16 h; DNA damage induced by 5-fluorouridine | AID 504467 | Potency, µM (series often up to 46.1 µM), for the others: at the top dose activity change, negative = inhibition, hits mostly inhibitors; note: % is set by controls: 0 for no effect and ±100 for the full control effect; nearly all actives have a fitted effect of over 55% in size
#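 Quantitative HTS, concentration-response format. 2,000 cells/well co-treated with 5-fluorouridine and compound, 16 hr in 5% CO2 at 37 °C; ONE-Glo luminescence read after 30 min.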
# NPC1 prom act: NPC1 promoter activation | Potency, µM (highest dose often 9.22 µM), for the others: at the highest dose activation, most hits filed as activators | AID 485313 | 320,000 compounds, 2.4% hits | Huh7 NPC1 promoter luciferase reporter, 24 h; note: % of control where 0% means no effect; nearly all actives have a fitted effect of over 60% in size
#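 Luminescence read-out of NPC1 promoter-driven luciferase in stably transfected Huh7 cells; compounds delivered in DMSO and left 24 h at 37C, 5% CO2, qHTS titration format.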
# Rab9 prom act: activates the Rab9 promoter; 320,000 compounds, 2.8% hits; AID 485297; Huh7 Rab9 promoter-luciferase reporter, luminescence, 24 h; Potency, µM (doses to about 9.22 µM), for inactives: top-dose activation, negative = inhibition, actives largely listed as activators; note: % of control where 0% means no effect; nearly all actives have a fitted effect of over 60% in size
#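 Steps: seed 1500 Huh7 Rab9-luc cells per well, rest 2 h at 37 °C; add compound in DMSO; incubate 24 h; add luciferase reagent, 10 min ambient; read luminescence.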
# ELG1 FLuc counter: luciferase inhibition in cell-free luciferin readout for ELG1 hits; cell-free firefly luciferase luminescence counter-screen, ViewLux; AID 624247; Potency, µM (doses to about 46.1 µM), for inactives: at the top dose activity change, negative = inhibition, most hits filed as inhibitors; 350 compounds, 3% hits; shares compounds with ELG1 DNA repair; note: % is set by controls: 0 for no effect and ±100 for the full control effect
# ELG1-Luc inh: human ELG1 repair inhibition, luciferase-tagged ELG1 confirmation; shares compounds with ELG1 DNA repair; HEK293T ELG1-luciferase levels, luminescence; cells co-treated with 5-fluorouridine; Potency, µM (doses to about 46.1 µM), for inactives: top-dose activity change, negative = inhibition, hits mostly inhibitors; 670 compounds, 68% hits; AID 624248; note: % is set by controls: 0 for no effect and ±100 for the full control effect; nearly all actives have a fitted effect of over 55% in size
# Target sequence (Q96QE3 whole entry, looked up): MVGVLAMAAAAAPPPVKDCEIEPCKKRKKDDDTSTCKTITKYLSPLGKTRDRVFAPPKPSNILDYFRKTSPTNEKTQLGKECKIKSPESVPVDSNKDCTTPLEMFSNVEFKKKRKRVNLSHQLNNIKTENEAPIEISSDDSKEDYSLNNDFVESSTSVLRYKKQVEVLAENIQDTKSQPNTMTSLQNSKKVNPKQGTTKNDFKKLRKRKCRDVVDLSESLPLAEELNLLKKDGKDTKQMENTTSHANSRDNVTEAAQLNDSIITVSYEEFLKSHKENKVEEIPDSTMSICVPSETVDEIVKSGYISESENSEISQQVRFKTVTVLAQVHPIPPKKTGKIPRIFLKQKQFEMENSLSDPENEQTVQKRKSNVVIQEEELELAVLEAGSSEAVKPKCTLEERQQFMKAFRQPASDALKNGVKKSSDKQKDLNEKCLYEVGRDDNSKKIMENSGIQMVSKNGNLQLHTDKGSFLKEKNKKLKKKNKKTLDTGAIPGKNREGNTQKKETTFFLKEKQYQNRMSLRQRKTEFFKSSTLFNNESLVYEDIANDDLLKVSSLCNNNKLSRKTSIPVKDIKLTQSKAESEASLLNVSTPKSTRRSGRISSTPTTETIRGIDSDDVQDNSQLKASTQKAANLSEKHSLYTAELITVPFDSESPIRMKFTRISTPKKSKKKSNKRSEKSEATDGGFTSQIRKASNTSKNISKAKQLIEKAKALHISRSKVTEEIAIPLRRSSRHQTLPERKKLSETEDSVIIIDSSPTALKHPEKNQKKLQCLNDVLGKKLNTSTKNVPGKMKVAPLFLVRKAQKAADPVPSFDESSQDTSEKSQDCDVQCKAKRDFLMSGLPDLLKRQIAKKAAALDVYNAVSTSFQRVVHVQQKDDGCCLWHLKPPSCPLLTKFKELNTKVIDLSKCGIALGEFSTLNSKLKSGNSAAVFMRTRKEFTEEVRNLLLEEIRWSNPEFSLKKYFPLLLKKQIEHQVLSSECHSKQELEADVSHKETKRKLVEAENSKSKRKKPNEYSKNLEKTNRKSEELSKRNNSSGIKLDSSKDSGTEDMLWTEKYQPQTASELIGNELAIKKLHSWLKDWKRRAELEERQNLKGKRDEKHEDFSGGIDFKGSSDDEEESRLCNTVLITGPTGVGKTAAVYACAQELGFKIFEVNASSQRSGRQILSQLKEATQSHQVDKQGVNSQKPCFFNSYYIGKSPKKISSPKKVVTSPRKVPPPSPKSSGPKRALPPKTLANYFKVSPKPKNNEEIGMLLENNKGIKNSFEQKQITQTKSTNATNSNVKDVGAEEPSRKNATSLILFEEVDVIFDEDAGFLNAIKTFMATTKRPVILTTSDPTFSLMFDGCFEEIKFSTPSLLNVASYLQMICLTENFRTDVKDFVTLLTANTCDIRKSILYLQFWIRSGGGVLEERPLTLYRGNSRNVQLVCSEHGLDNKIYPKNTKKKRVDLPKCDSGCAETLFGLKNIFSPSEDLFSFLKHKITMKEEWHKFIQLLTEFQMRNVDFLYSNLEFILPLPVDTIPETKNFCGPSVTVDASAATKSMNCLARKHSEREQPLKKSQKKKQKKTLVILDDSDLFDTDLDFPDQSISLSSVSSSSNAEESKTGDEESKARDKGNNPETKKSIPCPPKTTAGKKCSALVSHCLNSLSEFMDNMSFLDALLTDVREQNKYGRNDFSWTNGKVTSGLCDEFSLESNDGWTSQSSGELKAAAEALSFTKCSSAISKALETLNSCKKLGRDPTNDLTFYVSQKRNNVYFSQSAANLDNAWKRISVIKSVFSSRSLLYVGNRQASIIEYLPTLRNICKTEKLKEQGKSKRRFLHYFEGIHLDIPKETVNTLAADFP
# ELG1 MMS Luc: confirmation of human ELG1 repair inhibitors, MMS stimulated; shares compounds with ELG1 DNA repair; HEK293T luciferase-tagged ELG1 level, MMS stimulated; Potency, µM (titrated, usually from 46.1 µM), inactives show top-dose activity change, negative = inhibition, usual class: inhibitors; 670 compounds, 53% hits; AID 624249; note: % is set by controls: 0 for no effect and ±100 for the full control effect; nearly all actives have a fitted effect of over 60% in size
# ELG1 5-FU: confirmation of ELG1 repair inhibitors: viability with 5FU; shares compounds with ELG1 DNA repair; cell viability with 5-FU, ELG1-dependent repair; Potency, µM (doses to about 46.1 µM), without a hit: at the top dose activity change, negative = viability loss, usual class: cytotoxic; 670 tested, under 10 active;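 note: ELG1-luc HEK293T cells cotreated with 5-fluorouridine at 10 µM final; viability measured 16 h after compound addition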
# ELG1 MMS viab: confirmation of ELG1 repair inhibitors: viability with MMS; shares compounds with ELG1 DNA repair; Cell viability with MMS, ELG1-dependent DNA repair; Potency, µM (titrated, usually from 46.1 µM), without a hit: at the top dose activity change, negative = viability loss, usual class: cytotoxic; 670 compounds, 33% hits;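 note: ELG1-luc HEK293T cells co-treated with 10 µM MMS; viability read 16 h after compound addition; % is set by controls: 0 for no effect and ±100 for the full control effect; nearly all actives have a fitted effect of over 60% in size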
# ELG1 unstim viab: affects unstimulated cell viability, ELG1 hit counter-screen | shares compounds with ELG1 DNA repair | cell viability counter-screen, unstimulated, luminescence | Potency, µM (series often up to 45.9 µM), without a hit: at the highest dose activity change, negative = loss of viability, most hits filed as cytotoxic | 900 compounds, 8% hits;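 note: compound exposure lasted 16 hours before reading; % is set by controls: 0 for no effect and ±100 for the full control effect; nearly all actives have a fitted effect of over 55% in size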
# FLuc enzyme: firefly luciferase inhibition counter-screen; shares compounds with ELG1 DNA repair; purified firefly luciferase, luminescence counter-screen; Potency, µM (highest dose often 57.5 µM), for the others: at the highest dose activity, negative = inhibition, most hits filed as inhibitors; 350 compounds, 10% hits; note: % is set by controls: 0 for no effect and ±100 for the full control effect
# Active calls of the source: *; ? = inconclusive; · = no result shown; [ ] = another dose, or the depositor's remark. In the library only some 9.3% were active in any assay of this set; here they are far more common. Calls come from the whole dose curve; as a rule, active = well fitted curve in the direction sought with a large enough effect; inconclusive = small, poorly fitted or top-dose-only effect, or another doubt; inactive = no such curve, though single readings can be large; an effect the other way counts as inactive or inconclusive. Potency is the fitted concentration of half-maximal effect.
SMILES,ELG1 genotoxic,FLuc modulator,SMN2 splice up,ELG1 DNA repair,NPC1 prom act,Rab9 prom act,ELG1 FLuc counter,ELG1-Luc inh,ELG1 MMS Luc,ELG1 5-FU,ELG1 MMS viab,ELG1 unstim viab,FLuc enzyme
CC(C)c1nc2sc3c(=O)n(N)cnc3c2c2c1COC(C)(C)C2,5%,0%,-11%,7%,1%,1%,-2%,?,-5%,?,3%,2%,-3%
C=CC[C@@H](CC(=O)NCCO)C(=O)NC[C@H](OC(=O)[C@@H](CC=C)Cc1ccc(F)cc1)c1ccccc1,-7%,·,·,3.3µM*,·,·,·,?,14µM*,?,-20%,-14%,·
COc1ccccc1OCC(=O)Nc1ccccc1C(=O)Nc1cccc(C(=O)O)c1,3%,?,·,2%,-6%,6%,·,·,·,·,·,·,·
CCCCNC(=O)[C@@H]1CSC2c3ccc(OC)c(OC)c3C(=O)N21 (stereo not given in full),0%,2%,·,6%,-7%,1%,·,·,·,·,·,·,·
COCCCNc1nc2cc(OC)c(OC)cc2c2nc(-c3ccccc3)nn12,-11%,-4%,2%,4.1µM*,-5%,-8%[1.84 µM],·,2.2µM*,?,?,-10%,?,·
Cc1cc(NC(=O)C(C)C)ncc1NC(=O)c1ccco1,-1%,0%,·,?,-4%,6%,·,·,·,·,·,·,·
Cc1cc(C(=O)NNc2ccc(F)cc2F)no1,9%,2%,·,4.1µM*,0%,-2%,·,20%,28%,-9%,-5%,-11%,·
Cc1cccc(C)c1NC(=S)N(CCN(C)C)C(C)c1ccccn1 (stereo not given),2%,-1%,-27%,0%,-1%,-6%,·,·,·,·,·,·,·
O=C(CN1CCN(S(=O)(=O)c2ccccc2)CC1)Nc1ccccc1Cl,-4%,8%,·,-4%,-5%,0%,·,·,·,·,·,·,·
O=C(O)/C=C/c1ccccc1[N+](=O)[O-],-2%,3%,·,-16%,-4%,2%,·,·,·,·,·,·,·
CS[C@@H]1SC[C@H]2C(=O)N(C)C(C(C)C)C(=O)OC[C@@H](NC(=O)c3cnc4ccccc4n3)C(=O)N[C@@H](C)C(=O)N(C)[C@H]1C(=O)N(C)C(C(C)C)C(=O)OC[C@@H](NC(=O)c1cnc3ccccc3n1)C(=O)N[C@@H](C)C(=O)N2C (stereo not given in full),·,·,·,·,·,·,?,0.14µM*,0.056µM*,17%,0.2µM*,-4%,2%
